Counter-ions that a name gives are not always drawn.
Test system: HL-1
Experiment: relative cell viability (CellTiter-Glo) vs DMSO control (% of DMSO control); higher = more viable cells
Summary of the method: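 HL-1 mouse atrial cardiomyocytes were seeded into 384-well plates at 1000 cells per well along with compounds at 40, 200, 1000 or 5000 nM in 0.01% DMSO. After one day, the cells were moved to a hypoxic workstation (1% O2) for 48 h and then reoxygenated for 24 h in a normal incubator, while others remained in normoxia for the same period. Cell viability was measured by CellTiter-Glo luminescence and normalised to vehicle-treated control cells.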

[1] = oxygen condition: hypoxia 48 h (1% O2) + reoxygenation 24 h, 40 nM
[2] = oxygen condition: hypoxia 48 h (1% O2) + reoxygenation 24 h, 200 nM
[3] = oxygen condition: hypoxia 48 h (1% O2) + reoxygenation 24 h, 1000 nM
[4] = oxygen condition: hypoxia 48 h (1% O2) + reoxygenation 24 h, 5000 nM
[5] = oxygen condition: normoxia 72 h, 40 nM
[6] = oxygen condition: normoxia 72 h, 200 nM
[7] = oxygen condition: normoxia 72 h, 1000 nM
[8] = oxygen condition: normoxia 72 h, 5000 nM

| Structure (SMILES) | relative cell viability [1] | relative cell viability [2] | relative cell viability [3] | relative cell viability [4] | relative cell viability [5] | relative cell viability [6] | relative cell viability [7] | relative cell viability [8] |
| --- | --- | --- | --- | --- | --- | --- | --- | --- |
| CCN(C)C(=O)Oc1cccc([C@H](C)N(C)C)c1 [Rivastigmine tartrate] | 105 | 102 | 110 | 109 | 99.9 | 106 | 108 | 105 |
| C=C1C[C@@H]2[C@H](CC[C@]3(C)C(=O)CC[C@@H]23)[C@@]2(C)C=CC(=O)C=C12 [Exemestane] | 108 | 98.9 | 107 | 105 | 107 | 106 | 124 | 112 |
| Cc1cccc(Cc2c[nH]cn2)c1C [Detomidine HCl] | 100 | 94.5 | 101 | 103 | 92.9 | 88.2 | 98.6 | 113 |
| C[C@]12CC[C@H](O)CC1=CC[C@@H]1[C@@H]2CC[C@]2(C)C(=O)CC[C@@H]12 [Dehydroepiandrosterone] | 102 | 94 | 96.2 | 111 | 95.4 | 95.8 | 93.8 | 111 |
| COc1ccc(C(=O)N2CCCC2=O)cc1 [Aniracetam] | 106 | 111 | 110 | 113 | 101 | 104 | 111 | 116 |
| COc1ccc(C(CN(C)C)C2(O)CCCCC2)cc1 (configuration not stated) [Venlafaxine] | 97.2 | 96.1 | 101 | 102 | 102 | 96.1 | 99.5 | 108 |
| NCCc1c[nH]c2ccc(O)cc12 [Serotonin HCl] | 102 | 96.6 | 99.8 | 107 | 101 | 101 | 100 | 113 |
| N.N.[Cl][Pt][Cl] [Cisplatin] | 91.6 | 77.8 | 80.1 | 111 | 82.7 | 80.6 | 89.5 | 110 |
| CC(C)N(CCNC(=O)CN1CCCC1=O)C(C)C [Pramiracetam] | 104 | 103 | 106 | 112 | 98.6 | 104 | 107 | 111 |
| CCCN1C[C@H](CSC)C[C@@H]2c3cccc4[nH]cc(c34)C[C@H]21 [Pergolide mesylate] | 103 | 100 | 106 | 109 | 105 | 102 | 110 | 120 |
| O=P1(N(CCCl)CCCl)NCCCO1 (configuration not stated) [Cyclophosphamide monohydrate] | 100 | 94.2 | 97.1 | 108 | 104 | 97 | 106 | 111 |
| O=c1[nH]c2ccccc2n1CCCN1CCC(n2c(=O)[nH]c3cc(Cl)ccc32)CC1 [Domperidone] | 104 | 105 | 102 | 109 | 100 | 98.5 | 101 | 113 |
| C[C@]12CC[C@H]3[C@@H](CC[C@@]45O[C@@H]4C(O)=C(C#N)C[C@]35C)[C@@H]1CC[C@@H]2O [Trilostane] | 101 | 104 | 108 | 107 | 113 | 116 | 102 | 108 |
| CCOC(=O)c1cncn1[C@H](C)c1ccccc1 [Etomidate] | 101 | 107 | 118 | 115 | 104 | 109 | 104 | 109 |
| CC(=O)O[C@H]1C[C@@H]2CC[C@@H]3[C@H](CC[C@@]4(C)[C@H]3C[C@H]([N+]3(C)CCCCC3)[C@@H]4OC(C)=O)[C@@]2(C)C[C@@H]1[N+]1(C)CCCCC1 [Pancuronium] | 103 | 101 | 102 | 109 | 101 | 105 | 108 | 101 |
| Cc1cccc([C@H](C)c2c[nH]cn2)c1C [Dexmedetomidine] | 112 | 105 | 106 | 107 | 107 | 104 | 118 | 116 |
| C=CCN1CC[C@]23c4c5ccc(O)c4O[C@H]2C(=O)CC[C@@]3(O)[C@H]1C5 [Naloxone HCl] | 109 | 103 | 104 | 117 | 104 | 104 | 109 | 113 |
| C#C[C@]1(O)C=C[C@H]2[C@@H]3CCC4=CC(=O)CC[C@@H]4[C@H]3CC[C@@]21CC [Gestodene] | 102 | 100 | 109 | 107 | 111 | 103 | 105 | 106 |
| O=C(O[C@H]1C[N+]2(CCCOc3ccccc3)CCC1CC2)C(O)(c1cccs1)c1cccs1 [Aclidinium Bromide] | 104 | 108 | 108 | 110 | 103 | 115 | 106 | 121 |
| COc1ccc(OC)c(C(O)C(C)N)c1 (configuration not stated) [Methoxamine HCl] | 107 | 102 | 101 | 102 | 102 | 105 | 80.9 | 123 |

| Structure (SMILES) | relative cell viability [1] | relative cell viability [2] | relative cell viability [3] | relative cell viability [4] | relative cell viability [5] | relative cell viability [6] | relative cell viability [7] | relative cell viability [8] |
| --- | --- | --- | --- | --- | --- | --- | --- | --- |
| CN1c2ccccc2C(NCCCCCCC(=O)O)c2ccc(Cl)cc2S1(=O)=O (configuration not stated) [Tianeptine sodium] | 106 | 105 | 108 | 106 | 98.8 | 103 | 104 | 110 |
| CC(=O)O[C@@]12CO[C@@H]1C[C@H](O)[C@@]1(C)C(=O)[C@H](O)C3=C(C)[C@@H](O)C[C@@](O)([C@@H](OC(=O)c4ccccc4)[C@H]21)C3(C)C | 86.6 | 102 | 105 | 113 | 105 | 105 | 103 | 124 |
| CC[C@@H](C(N)=O)N1CCCC1=O [Levetiracetam] | 113 | 109 | 118 | 113 | 109 | 113 | 116 | 117 |
| O=C(O)c1nn(Cc2ccc(Cl)cc2Cl)c2ccccc12 [Lonidamine] | 104 | 105 | 109 | 111 | 111 | 102 | 122 | 112 |
| CNCC(=O)c1ccc(O)c(O)c1 [Adrenalone HCl] | 97.4 | 101 | 106 | 108 | 99.1 | 105 | 99.6 | 107 |
| C[C@@H]1O[C@@H](O[C@H]2C[C@@H](O)[C@]3(CO)[C@H]4[C@H](O)C[C@]5(C)[C@@H](C6=CC(=O)OC6)CC[C@]5(O)[C@@H]4CC[C@]3(O)C2)[C@H](O)[C@H](O)[C@H]1O [Ouabain] | 101 | 103 | 95.3 | 115 | 105 | 105 | 98.8 | 124 |
| Cc1cccc([C@H](C)c2c[nH]cn2)c1C [Dexmedetomidine HCl] | 111 | 107 | 102 | 89.4 | 106 | 96.7 | 98.5 | 99.5 |
| Cc1cccc(C)c1NC1=NCCCS1 [Xylazine HCl] | 99.5 | 101 | 103 | 107 | 106 | 98.1 | 102 | 105 |
| C/C=C(\C)C(=O)N[C@@H](c1ccccc1)[C@@H](O)C(=O)O[C@H]1C[C@@]2(O)[C@@H](OC(=O)c3ccccc3)[C@@H]3[C@]4(OC(C)=O)CO[C@@H]4C[C@H](O)[C@@]3(C)C(=O)[C@H](OC(C)=O)C(=C1C)C2(C)C [Cephalomannine] | 24.9 | 28 | 23.6 | 28 | 21.5 | 21.7 | 20.2 | 25.3 |
| CN(C)C(=O)Oc1ccc[n+](C)c1 [Pyridostigmine Bromide] | 98.7 | 104 | 103 | 103 | 92.1 | 104 | 95.5 | 100 |
| CC[C@@]1(O)C(=O)OCc2c1cc1n(c2=O)Cc2cc3ccccc3nc2-1 [Camptothecin] | 104 | 103 | 93.9 | 37.7 | 104 | 105 | 89.7 | 35.6 |
| CC[N+]1(C)CCCC(OC(=O)C(O)(c2ccccc2)c2ccccc2)C1 (configuration not stated) [Pipenzolate Bromide] | 101 | 98.3 | 102 | 105 | 100 | 111 | 101 | 116 |
| COC(=O)C1=CCCN(C)C1 [Arecoline] | 105 | 108 | 106 | 111 | 109 | 112 | 109 | 111 |
| CN1[C@@H]2CC[C@H]1C[C@@H](OC(=O)[C@H](CO)c1ccccc1)C2 [Hyoscyamine] | 104 | 103 | 109 | 106 | 109 | 101 | 114 | 116 |
| C[C@]12C/C(=C/O)C(=O)C[C@@H]1CC[C@@H]1[C@@H]2CC[C@@]2(C)[C@H]1CC[C@]2(C)O [Oxymetholone] | 104 | 104 | 104 | 114 | 104 | 102 | 105 | 115 |
| CN(C)C(=O)Oc1cccc([N+](C)(C)C)c1 [Neostigmine bromide] | 106 | 100 | 97.4 | 113 | 101 | 105 | 103 | 109 |
| O=P1(NCCCl)OCCCN1CCCl (configuration not stated) [Ifosfamide] | 110 | 117 | 124 | 109 | 103 | 101 | 117 | 112 |
| O=C1CC[C@@]2(O)[C@H]3Cc4ccc(O)c5c4[C@@]2(CCN3CC2CC2)[C@H]1O5 [Naltrexone HCl] | 102 | 106 | 99.6 | 108 | 107 | 106 | 113 | 110 |
| C=CC[C@]1(O)CC[C@H]2[C@@H]3CCC4=CC(=O)CCC4=C3C=C[C@@]21C [Altrenogest] | 105 | 110 | 106 | 108 | 104 | 107 | 102 | 105 |
